Measurements reported in PubChem BioAssay (NCATS).
Records with an inconclusive call do not appear. The source made the active and inactive calls. The call rests on the fitted dose curve; in most records, active means well fitted curve in the direction sought with a large enough effect; inconclusive means small, poorly fitted or top-dose-only effect, or another doubt; inactive means no such curve, though single readings can be large; an effect the other way counts as inactive or inconclusive.

Test: Cell Proliferation Assay against the HBL1 Cell Line (AID 651646);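 further: cells exposed to compound for 48 h before reading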
Settings: HBL1 DLBCL cells; at 46.1 µM (top of the series)
In short: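 CellTiter-Glo luminescence after 48 h compound exposure at 37C gives percent activity, with DMSO as 100% and 9.2 uM bortezomib final as 0%. Cells: 500 log-phase HBL1 per well, RPMI plus 5% FBS.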

SMILES	viability, percent of control
C[C@@H]1[C@@H](C(=O)C[C@H]2O[C@@H]3O[C@]4(C)CC[C@@H]5[C@H](C)CC[C@@H]([C@H]2C)[C@@]35OO4)O[C@@H]2O[C@]3(C)CC[C@H]4[C@H](C)CC[C@@H]1[C@@]24OO3	21.3%
CC(C)n1c(C=C[C@H](O)C[C@H](O)CC(=O)O)c(-c2ccc(F)cc2)c2ccccc21	74.8%
CN(C)CCN(C)CCc1ccc(Cl)c(Cl)c1	73.4%
O=c1c(O)c(-c2ccc(O)c(O)c2)oc2cc(O)cc(O)c12	56.5%
CC1=C2C[C@@H]3[C@@H](CC=C4C[C@@H](O)CC[C@@]43C)[C@@H]2CC[C@]12O[C@H]1C[C@H](C)CN[C@H]1[C@H]2C	69.1%
Cc1sc2c(c1C)C(c1ccc(Cl)cc1)=N[C@@H](CC(=O)OC(C)(C)C)c1nnc(C)n1-2	13.5%
O=C(O)C(=O)c1cn(Cc2ccccc2)c2ccc(-c3ccc(OC(F)(F)F)cc3)cc12	68.4%
CS(=O)c1ccc(-c2nc(-c3ccc(F)cc3)c(-c3ccncc3)[nH]2)cc1 (stereo unspecified)	100%
CO[C@@H](C(=O)N1Cc2[nH]nc(NC(=O)c3ccc(N4CCN(C)CC4)cc3)c2C1)c1ccccc1	77.1%
CNC(=O)c1ccc(N2C(=S)N(c3ccc(C#N)c(C(F)(F)F)c3)C(=O)C23CCC3)cc1F	77.6%
Cc1cc(SCc2sc(-c3ccc(C(F)(F)F)c(F)c3)nc2C)ccc1OCC(=O)O	93.2%
CCCCC/C=C\C/C=C\C/C=C\C/C=C\CCCC(=O)NC1CC1	109%
C[C@]12CCC(=O)C(O)=C1CC[C@@H]1[C@@H]2CC[C@]2(C)C(=O)CC[C@@H]12	87.5%
C[C@@H]1[C@@H](CC(C[C@H]2O[C@@H]3O[C@]4(C)CC[C@@H]5[C@H](C)CC[C@@H]([C@H]2C)[C@@]35OO4)C[S+](=O)([O-])c2ccc(COC(=O)N(C)C)cc2)O[C@@H]2O[C@]3(C)CC[C@H]4[C@H](C)CC[C@@H]1[C@@]24OO3 (stereo partly specified)	39.8%

Test: Cell Proliferation Assay against the TMD8 Cell Line (Caspase readout at 16 hrs) (AID 651712); further: potency means the concentration at half of the fitted maximal effect;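 on caspase activation: 0% = DMSO and 100% = 9.2 µM bortezomib caspase activation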
Settings: TMD8 lymphoma cells, caspase activation luminescence; series mostly up to 46.1 µM
In short: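 Caspase-Glo luminescence measured apoptosis after a 16 h, 37 C compound exposure of TMD8 cells (500 cells/well, 5% FBS RPMI). DMSO set 0% and bortezomib at 9.2 uM final set 100% activity.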

SMILES	Potency
COc1cc([C@@H]2c3cc4c(cc3[C@H](O)[C@H]3COC(=O)[C@H]23)OCO4)cc(OC)c1OC	0.0037 µM (active)
CN(C)CCN(C)CCc1ccc(Cl)c(Cl)c1	inactive
Cc1sc2c(c1C)C(c1ccc(Cl)cc1)=N[C@@H](CC(=O)OC(C)(C)C)c1nnc(C)n1-2	0.469 µM (active)
CO[C@@H](C(=O)N1Cc2[nH]nc(NC(=O)c3ccc(N4CCN(C)CC4)cc3)c2C1)c1ccccc1	13.2 µM (active)
CCCCC/C=C\C/C=C\C/C=C\C/C=C\CCCC(=O)NC1CC1	inactive
C[C@]12CCC(=O)C(O)=C1CC[C@@H]1[C@@H]2CC[C@]2(C)C(=O)CC[C@@H]12	inactive
C[C@@H]1[C@@H](CC(C[C@H]2O[C@@H]3O[C@]4(C)CC[C@@H]5[C@H](C)CC[C@@H]([C@H]2C)[C@@]35OO4)C[S+](=O)([O-])c2ccc(COC(=O)N(C)C)cc2)O[C@@H]2O[C@]3(C)CC[C@H]4[C@H](C)CC[C@@H]1[C@@]24OO3 (stereo partly specified)	0.209 µM (active)
